# From PubChem
# This is a sample that favours compounds with a hit; in the whole collection about 11% have one here.
# PNC assembly inh: blocks assembly of the perinucleolar compartment; PC3M PTB-GFP, PNC prevalence imaging, 16 h; hits give low values; activity change (PNC), negative = inhibition, % at 10 µM; 3.1% of 140,000 active; AID 2417;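 active means readout at or below -70, meaning at least 70% loss of cells showing the perinucleolar compartment, a nuclear body marking cancer cells; inconclusive means readout between -30 and a set limit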;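 further: plate controls were DMSO wells for no effect and camptothecin positive control wells for full effect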
#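 Read-out is percentage of cells bearing a perinucleolar compartment, from automated 20x imaging of fixed, Hoechst-stained PC3M PTB-GFP cells. Cells were seeded 4 h, then exposed 16 h to compound (23 nl of library stock) in duplicate plates.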
# KDM4E inh: inhibitors of human JMJD2E histone demethylase | B2RXH2 | JMJD2E catalytic domain, FDH-coupled NADH fluorescence (FDH is formaldehyde dehydrogenase) | Potency, µM (highest dose often 57.1 µM), inactives show top-dose activity change, negative = inhibition, most hits filed as inhibitors | 1.6% of 230,000 active;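 further: potency means the concentration at half of the fitted maximal effect; 0% = wells with enzyme and -100% = buffer wells without enzyme; nearly all actives have a fitted effect of over 50% in size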
# HPGD inh: blocks human HPGD enzyme activity; purified HPGD, NADH fluorescence kinetic, PGE2 substrate; P15428; 4.3% of 150,000 active; Potency, µM, for inactives: at the highest dose activity change, negative = inhibition, hits mostly inhibitors; AID 894; further: potency means the concentration at half of the fitted maximal effect
#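 NADH formation kinetics: reaction with 30 uM PGE2 and 1 mM NAD+ (final), 20 nM enzyme, Tris-HCl pH 8 with Tween 20, after 15 min compound preincubation at room temperature. Fluorescence change, last versus first of five reads.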
# ALDH1A1 inh: ALDH1A1 (human) enzyme inhibition; P00352; Purified ALDH1A1, NADH fluorescence, propionaldehyde substrate; Potency, µM (series often up to 75.3 µM), for the others: top-dose activity, negative = inhibition, usual class: inhibitors; 7.3% of 220,000 active;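 further: potency means the concentration at half of the fitted maximal effect; plate controls were no enzyme wells and a reference inhibitor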
# Target sequence (P00352 whole entry, looked up): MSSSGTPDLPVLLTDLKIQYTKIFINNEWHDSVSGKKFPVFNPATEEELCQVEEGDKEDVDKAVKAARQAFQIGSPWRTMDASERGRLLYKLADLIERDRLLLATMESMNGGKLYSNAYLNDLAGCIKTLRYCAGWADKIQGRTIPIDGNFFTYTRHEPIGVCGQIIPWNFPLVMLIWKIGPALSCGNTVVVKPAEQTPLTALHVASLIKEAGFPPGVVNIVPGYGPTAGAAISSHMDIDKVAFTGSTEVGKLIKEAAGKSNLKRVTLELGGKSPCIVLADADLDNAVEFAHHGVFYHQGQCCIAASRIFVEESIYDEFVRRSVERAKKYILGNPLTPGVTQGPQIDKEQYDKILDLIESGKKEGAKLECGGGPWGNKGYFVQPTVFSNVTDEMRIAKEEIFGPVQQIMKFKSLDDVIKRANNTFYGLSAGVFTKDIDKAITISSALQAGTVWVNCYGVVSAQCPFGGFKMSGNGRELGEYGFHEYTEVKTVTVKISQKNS
# Numbers without * were called inactive; u = inconclusive; x = no result shown; [ ] = remark or other dose. Unless noted, the call rests on the fitted dose curve; in most records, active means well fitted inhibition curve with a large enough effect (not every such curve was filed as active); inconclusive means small, poorly fitted or top-dose-only effect, or another doubt; inactive means no such curve, though single readings can be large or run the other way. Unless noted, on the % scale 0 is the no-effect control and ±100 the full control effect.
SMILES,PNC assembly inh,KDM4E inh,HPGD inh,ALDH1A1 inh
O=C(CN(Cc1ccco1)S(=O)(=O)c1ccccc1)N/N=C/c1ccccc1C(=O)O,x,-14%,x,6%
N#Cc1c(-c2ccccc2)no[n+]1[O-],x,1%,-11%,5µM*
CCOC(=O)CSC(=S)NC(=O)c1ccc(OC)cc1,5,8%,10µM*,u
COc1ccc(N(C2=NCCCS2)S(=O)(=O)c2ccc(C(C)(C)C)cc2)cc1,x,1%,x,0.79µM*
Cc1ccc(N(C(=O)c2cc3ccccc3oc2=O)C2C=CS(=O)(=O)C2)cc1 (stereo not given),-10,5%,x,u
CCCc1nc2oc3c(OC)ncnc3c2c2c1COC(C)(C)C2,-29,5%,-15%,0.89µM*
C=CCN1C(=O)C(Cc2ccc(OCC)cc2)S/C1=N\N=C\c1cccs1 (stereo not given),13,0%,-13%,4.5µM*
c1ccc2c(c1)CC1(CCCCC1)n1nnnc1-2,u,-1%,-3%,13µM*
N#C/C(=C\c1ccc(-c2ccc(Br)cc2)o1)C(=O)NCCc1c[nH]c2ccccc12,3,-3%,-14%,6%
CCCSc1nc2c(c(=O)[nH]c(=O)n2C)n1Cc1ccc(C)cc1,u,2%,-7%,4%
COc1ccccc1N(C1=NCCCS1)S(=O)(=O)c1ccc(C(C)(C)C)cc1,x,-6%,x,0.22µM*
Cc1ccc(C(=O)O)cc1NC(=S)NC(=O)c1ccc([N+](=O)[O-])cc1Cl,-17,1%,-4%,u
CCc1cc2c(Sc3nc4ccccc4s3)ncnc2s1,27,-7%,25µM*,20µM*
C/C(N)=C(/C#N)C(=O)COC(=O)CNS(=O)(=O)c1c(F)cccc1F,x,u,x,3%
CN1CCC(=NNc2ccc(S(=O)(=O)N3CCOCC3)cc2[N+](=O)[O-])CC1,-12,-23%,-14%,0%
O=[N+]([O-])c1ccc([C@@H](Nc2ccccc2)c2ccc3cccnc3c2O)cc1,x,x,-12%,u
COCCOC(=O)C(C#N)c1nc2ccccc2nc1N1CCN(Cc2ccccc2)CC1 (stereo not given),u,u,-12%,u
Cc1cc(C)cc(NS(=O)(=O)c2ccc(NC(=S)NC(=O)c3ccc(Br)o3)cc2)c1,u,-9%,-13%,14µM*
COC(=O)CCN(C)CCC(=O)OC,3,3%,-10%,13%
CN(C)S(=O)(=O)c1cccc(NC(=O)COC(=O)CNC(=O)c2ccccc2F)c1,x,1%,x,x
O=S(=O)(Nc1ccccc1O)c1ccc(Cl)nc1,x,8%,x,x
COC(=O)C(CCSC)NC(=O)c1cc2c(n(-c3ccc(C)cc3)c1=O)CCCC2=O (stereo not given),x,13%,x,7%
CCOC(=O)c1c(NC(=O)COC(=O)Cn2cnc3ccccc32)sc2c1CCC(C)C2 (stereo not given),23,-25%,-25%,7.9µM*
O=C1CCCC2=C1C(c1ccc(O)c(O)c1)c1c(ccc3ncccc13)N2 (stereo not given),x,25µM*,x,u
CCC(=O)N(CCC1(c2ccccc2OC)CCOC(C(C)C)C1)Cc1ccco1 (stereo not given),x,8%,x,3%
SMILES,PNC assembly inh,KDM4E inh,HPGD inh,ALDH1A1 inh
Cc1ccc(N/C(=C\C(=O)c2ccccc2)C(=O)O)cc1,x,u,x,-11%
CCOc1ccc2nc(SCCNS(=O)(=O)c3ccccc3)sc2c1,-113*,5%,-4%,1%
Oc1ccc2ccccc2c1/C=N/n1cnnc1,24,-6%,-3%,3%
Cc1ccc2c(c1)C1(C(=O)N2)N2CCCC2C(C(=O)c2ccc3ccccc3c2)C12C(=O)Nc1ccccc12 (stereo not given),x,-19%,x,x
CC(C)CN1CC2(CCN(S(=O)(=O)c3ccccc3)CC2)C1,x,x,-8%,3%
CCOC(=O)N1CCC(N2Cc3cccc(C(=O)NCc4ccc(OC)cc4)c3C2=O)CC1,-13,2%,-8%,20µM*
CNc1ccnc(-c2cccc(NS(C)(=O)=O)c2)n1,x,x,x,20%
COC(=O)c1ccc(N2CCOCC2)c(NC(=O)Nc2cccc(OC)c2)c1,u,-7%,u,25µM*
N#Cc1ccccc1Sc1ccccc1C(=O)Nc1ccccc1,5,-3%,-3%,2%
O=C(NCC1CCCO1)c1cc(-c2ccccc2)on1 (stereo not given),u,8%,u,2%
Cc1nnc(NC(=O)CSc2nc(N)c(NC(=O)c3cccs3)c(=O)[nH]2)s1,x,10%,x,x
Nc1c(C(=O)N2CCCCC2)sc(=S)n1-c1ccccc1,u,u,3.2µM*,1.4µM*
Cc1ccc(C(C)n2cc(C(=O)NCc3ccccn3)nn2)cc1 (stereo not given),x,0%,x,14%
C/C=C/c1ccc(OCCCNC)c(OC)c1,-7,u,-2%,28µM*
CCc1ccc(NC(=O)Cn2c3[n+](c4c(F)c(F)ccc42)CCCCC3)cc1,x,15%,x,10µM*
C#C[C@@]1(O)CCC2C3CCc4cc(O)ccc4C3CC[C@@]21C (stereo not given in full),x,2%,-2%,14%
Cn1cc(CN2CCc3ccccc3C2)c2ccccc21,-17,-7%,-16%,14µM*
Cc1ccc(S(=O)(=O)c2ccc(C)cc2)cc1,7,-11%,-19%,13%
CC(C)(CO)NC(=O)C12CC3CC(CC(Br)(C3)C1)C2,x,5%,x,x
COc1ccc(C(=O)NCCc2cn3ccc(C)cc3n2)cc1,-20,u,-12%,u
Cc1nc2nc(Cc3ccccc3)nn2c(C)c1Cl,3,1%,-17%,14µM*
Nc1ncnc2[nH]c(=O)[nH]c12,x,-9%,-5%,-1%
CCc1cccc(C)c1NC(=O)COC(=O)C(NS(=O)(=O)c1ccc(Cl)cc1)C(C)O (stereo not given),u,12%,-2%,5%
Oc1ccc(/C=N/Nc2ncnc3c2ncn3Cc2ccccc2)cc1O,-29,10µM*,25µM*,u
CC(=O)Nc1cc(NC(C)=O)ncn1,x,9%,x,7%
SMILES,PNC assembly inh,KDM4E inh,HPGD inh,ALDH1A1 inh
O=C(Nc1nnc(-c2ccco2)o1)c1cccc(N2C(=O)CCC2=O)c1,x,2%,x,28µM*
Cc1ccc(NCc2nnc(SCC(=O)c3ccccc3)n2Cc2ccco2)c(C)c1,u,1%,-21%,10µM*
Nc1ncnc2c1ncn2[C@@H]1O[C@@H](CO)[C@H](O)[C@H]1O,x,-2%[25.5 µM],-4%,15%[20.9 µM]
CC12CC3(C)CC(C)(C1)CC(C(=O)NC(=S)N1CCCC1)(C2)C3,x,-4%,x,8%
COc1ccc(OCc2nnc(SCC(=O)c3ccccc3)o2)cc1,x,-11%,x,u
CC(C)(C)c1ccc(C(=O)N2CCC(C(=O)NCCC3=CCCCC3)CC2)cc1,71,-9%,1%,10µM*
Cc1cccc(CS(=O)(=O)c2nnc([C@H](Cc3ccccc3)NC(=O)OC(C)(C)C)o2)c1,-1,-7%,14µM*,22µM*
